Assay outcomes (PubChem)
KB-V1 cytotox – qHTS assay for MDR1-selective chemotherapeutics: Primary screen using the drug-selected MDR subline cells KB-V1; 3.4% of 400,000 active; AID 1347076, 2019; KB-V1 MDR cells viability, CellTiter-Glo, 72 h; Potency, µM (highest dose often 46.1 µM), hits mostly cytotoxic; note: % is set by controls: 0 for no effect and ±100 for the full control effect; nearly all actives have a fitted effect of over 60% in size
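Compound-treated KB-V1 multidrug-resistant cells, 72 h, 37 degrees C; viability by CellTiter-Glo. Fitted qHTS curves give the values.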
HT1080 IDH1KD tx – qHTS for induction of synthetic lethality in tumor cells producing 2HG: qHTS for the HT-1080-IDH1KD cell line | HT-1080 IDH1 knockdown viability, ATP luminescence, 48 h | Potency, µM (titrated, usually from 46.1 µM), for the others: at the top dose activity, negative = toxicity, hits mostly cytotoxic | 2% of 360,000 active;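 note: 0% = DMSO wells and -100% = cell-free medium wells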
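Assay cells: HT-1080 with IDH1 knockdown, 750 per well, RPMI/5% FBS. Exposure: 48 h at 37 °C following 2 h pre-incubation. Read: CellTiter-Glo luminescence; fitted concentration-response, curve class assigned.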
ATXN viability – Viability Counterscreen for Primary qHTS for Inhibitors of ATXN expression; S2 cells (HEK-293 line with an ATXN2-luciferase reporter) viability, CellTiter-Fluor protease fluorescence, 24 h; Potency, µM (series often up to 56.7 µM), most hits filed as cytotoxic; 0.49% of 400,000 active; AID 651635, 2014; note: nearly all actives have a fitted effect of over 40% in size
ATXN2 expr inh – Primary qHTS for Inhibitors of ATXN expression; HEK-293 ATXN2-luciferase reporter, luminescence, 24 h; Potency, µM (doses to about 57 µM), for the others: at the top dose activity change, negative = inhibition, most hits filed as inhibitors; 0.72% of 360,000 active; note: % is set by controls: 0 for no effect and ±100 for the full control effect; nearly all actives have a fitted effect of over 55% in size
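qHTS (up to 57 uM final) was run with 24 h compound exposure of reporter cells at 37 °C. Each well was multiplexed: SteadyGlo luminescence measured ATXN2-luciferase expression after a fluorogenic Gly-Phe-AFC viability readout (25 uM final).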
KB-3-1 cytotox – qHTS assay for MDR1-selective chemotherapeutics: Primary screen using the parental adenocarcinoma cell KB-3-1 | Potency, µM (doses to about 46.1 µM), most hits filed as cytotoxic | KB-3-1 viability, CellTiter-Glo ATP luminescence, 72 h | 1.4% of 400,000 active | AID 1347075, 2019; note: % is set by controls: 0 for no effect and ±100 for the full control effect; nearly all actives have a fitted effect of over 60% in size
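72 h, 37 °C compound treatment of KB-3-1 parental cells; CellTiter-Glo added, 10 min, luminescence read. Data corrected against DMSO-only plates and normalized before curve fitting.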
HT1080NT lethal – qHTS for induction of synthetic lethality in tumor cells producing 2HG: qHTS for the HT-1080-NT fibrosarcoma cell line; 1.6% of 360,000 active; HT-1080-NT fibrosarcoma viability, CellTiter-Glo ATP luminescence, 48 h; Potency, µM (highest dose often 46.1 µM), for inactives: top-dose activity, negative = less viability, usual class: cytotoxic;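 note: NT is the 2HG producing partner of a matched IDH1 knockdown line; 0% = DMSO-treated cells and -100% = media-only wells without cells; nearly all actives have a fitted effect of over 55% in size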
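Compounds were tested in concentration-response format on HT-1080-NT cells for 48 hours at 37 degrees C. Cell viability came from CellTiter-Glo luminescence; curves were classified by r2, response magnitude and activity.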
* marks the source's active call; other numbers are inactive results; i = inactive; ? = inconclusive; nt = no result given; [ ] = remark or other dose. Rows were chosen to be rich in hits. Some 6.2% of all compounds tested hit in one or more screens of this group. Calls come from the whole dose curve; as a rule, active = well fitted curve in the direction sought with a large enough effect; inconclusive = small, poorly fitted or top-dose-only effect, or another doubt; inactive = no such curve, though single readings can be large; an effect the other way counts as inactive or inconclusive. Potency is the fitted concentration of half-maximal effect.

SMILES | KB-V1 cytotox | HT1080 IDH1KD tx | ATXN viability | ATXN2 expr inh | KB-3-1 cytotox | HT1080NT lethal
O=C(CSc1nc2ccc([N+](=O)[O-])cc2[nH]1)NC1CCCCC1 | i | ? | i | -30% | ? | ?
O=C(Nc1cccc(-c2csc(-c3ccccc3)n2)c1)c1cccs1 | 15µM* | -24% | i | -15% | i | ?
CCOC(=O)c1cnc2c(C(F)(F)F)cccc2c1Nc1cccc(C(=O)OC)c1 | i | nt | i | -17% | i | nt
C=CCn1c(SCC(=O)Nc2sccc2C(N)=O)nc2ccccc2c1=O | 18µM* | ? | i | -12% | ? | ?
CCOC(=O)C1CCCN(C(=O)c2cc3c(=O)n(C)c4ccccc4c3s2)C1 (stereo not drawn) | i | nt | i | -19% | i | nt
Cc1nc(N)nc(N)c1/C=C/C(C)(C)c1ccc(Cl)cc1 | ? | 0.0082µM* | i | ? | ? | 0.029µM*
Cc1cccc(Cn2c(SCc3ccc(C(=O)NCCc4ccccc4)cc3)nc3cccnc32)c1 | 18µM* | nt | ? | -5% | ? | nt
CCN(c1ccccc1)S(=O)(=O)c1ccc(Cl)c(NC(=O)CNC(C)c2ccccc2)c1 (stereo not drawn) | 16µM* | -9% | i | -3% | ? | -9%
N/C(Cc1ccccc1)=N\OC(=O)c1cccc2ccccc12 | i | 21µM* | ? | -1%[11.3 µM] | ? | ?
COc1cccc(C(C(=O)NCc2ccccc2)N2CCN(CCN3CCOCC3)CC2)c1OC (stereo not drawn) | i | 17% | nt | nt | i | -1%
CCc1c(C)[nH]n(-c2nc(-c3cccc([N+](=O)[O-])c3)cs2)c1=O | 16µM* | -1% | i | -12% | ? | 2%
C#Cc1ccc(NC(=O)C2(C)CCN2C(=O)CC(c2ccccc2)c2ccccc2)cc1 (stereo not drawn) | ? | ? | i | ? | ? | ?
Cc1cccc(NC(=O)C(=O)NCCc2csc(-c3ccc(F)cc3)n2)c1C | i | nt | i | -1% | i | nt
COc1ccc(C(=O)NC(=S)NNC(=O)c2ccc(NC(=O)C(C)C)cc2)cc1 | 2.6µM* | -15% | i | ? | ? | -10%
CCc1nc2ccc(C(=O)N(C)C(C)C)cn2c1N(CC)Cc1cccc(Br)c1 | i | -7% | ? | -24% | i | -7%
Cc1ccc2[nH]c(C(=O)N/N=C/c3ccccc3C(=O)O)c(-c3ccccc3)c2c1 | i | -26% | i | -2% | i | ?
CSc1ccc(CNC(=O)C2CCCN(S(=O)(=O)N(C)c3ccc(F)cc3)C2)cc1 (stereo not drawn) | i | nt | nt | nt | 16µM* | nt
O=C(NCC(c1cccs1)N1CCOCC1)c1cn(-c2ccccc2)nc1-c1ccc(Cl)cc1 (stereo not drawn) | 7.3µM* | -29% | i | ? | ? | -16%
CCOc1ccc(NC(=O)CN(C)C(=O)c2cccnc2Sc2ccc(C)cc2C)cc1OCC | 16µM* | -12% | i | 3% | i | 5%
CCN1C(=O)c2ccccc2S(=O)c2ccc(C(=O)N3CCN(c4ccc(F)cc4)CC3)cc21 (stereo not drawn) | i | nt | i | 0% | ? | nt
Cc1ccc(NC(=O)CNCc2ccccc2Cl)cc1S(=O)(=O)N(C)C | i | -7% | i | 7% | i | -9%
CCCn1c(=N)n(CC(O)COc2cccc(C)c2)c2ccccc21 (stereo not drawn) | 15µM* | ? | ? | ? | ? | -18%
COc1ccc(-c2cnc3c(NC(C)=O)cc(-c4cc(F)ccc4OC)cn23)cc1OC | ? | ? | i | -2% | ? | ?
CCCCCCC(NC(=O)c1ccc(C)cc1)C(=O)O (stereo not drawn) | i | 2% | i | -3% | i | 3%
Cc1ccc2nc(-c3ccccc3)cn2c1 | 10µM* | 12µM* | i | 5µM* | 12µM* | 12µM*
SMILES | KB-V1 cytotox | HT1080 IDH1KD tx | ATXN viability | ATXN2 expr inh | KB-3-1 cytotox | HT1080NT lethal
CCSC1=C(C#N)C(c2ccc(C)s2)CC(=O)N1 (stereo not drawn) | i | -2% | i | 8% | i | 4%
COc1ccc(C2CC(=O)c3cc(-c4nc(-c5cccc([N+](=O)[O-])c5)cs4)c(=O)n(-c4ccc(C)c(C)c4)c3C2)cc1 (stereo not drawn) | i | nt | i | 8% | i | nt
COc1cc(/C=C/C(=O)CC(=O)/C=C/c2ccc(O)c(OC)c2)ccc1O | i | 2.6µM* | i | ? | ? | ?
CCOC(=O)C1CCCN(S(=O)(=O)c2cc(OCC(=O)NC3CCCCC3)c(C)cc2Cl)C1 (stereo not drawn) | 16µM* | -9% | i | -22% | i | -3%
Cc1c(N2C(=O)/C(=C\C3CC=CCC3)SC2=S)c(=O)n(-c2ccccc2)n1C (stereo not drawn) | i | 18µM* | ? | -7% | i | ?
Cc1c(Cl)cccc1NC(=O)COC(=O)c1c2c(nc3ccccc13)CCN(Cc1ccccc1)C2 | 2.1µM* | ? | i | -18% | ? | ?
CCCn1ncc(CN2CCC(C(=O)Nc3cccc(-c4cccc(F)c4)c3)CC2)c1C | i | ? | i | ? | ? | 21µM*
CCN1C(=O)CC(C(C)C)N(C2CCCC2)c2nc(Nc3ccc(C(=O)NC4CCN(C)CC4)cc3OC)ncc21 (stereo not drawn) | ? | -22% | nt | ? | ? | -22%
COc1ccc(NC(=O)c2cc3c(=O)n(Cc4cccs4)ccc3nc2C)cc1 | i | nt | ? | ? | i | nt
Cc1ccc(C(=O)Nc2ccc3c(c2)N(C)C(=O)c2ccccc2S3)cc1F | 6.5µM* | nt | ? | ? | 8.2µM* | nt
COc1ccc(S(=O)(=O)Nc2cc(SCC(=O)O)c(O)c3ccccc23)cc1 | ? | -6% | ? | nt | ? | ?
CN1Cc2c(N3CCOCC3)nc3sc(C(=O)c4ccc(Br)cc4)c(N)c3c2CC1(C)C | ? | 13µM* | nt | ? | ? | 23µM*
COc1cc(OC)c(NC(=O)Nc2sc3nc4n(c(=O)c3c2C)CCC(C)CC4)cc1Cl (stereo not drawn) | i | nt | ? | -12% | i | nt
CCCCOc1ccc(NC2=NC3(CCCC3)N=C(N)N2)cc1 | i | ? | i | ? | 7.3µM* | ?
CC(=O)NCC(=O)NCC1Cc2cc(C)cc(-c3ccccn3)c2O1 (stereo not drawn) | nt | nt | i | nt | nt | nt
COc1cccc(OC)c1C(=O)N1CCN(Cc2ccccc2C(F)(F)F)CC1 | i | -12% | i | -18% | i | -17%
COc1ccc(Cl)cc1NC(=S)NCCc1c[nH]c2ccccc12 | ? | ? | i | ? | 21µM* | ?
CC(=O)c1ccc(NC(=O)COC(=O)c2c3c(nc4ccccc24)/C(=C\c2cccs2)CCC3)cc1 | 16µM* | ? | i | ? | i | -21%
